From ChEMBL document CHEMBL3988442, “University of Dundee, Small-Polar-MMV Screening Library” (2021)
In all, about 48,000 compounds went through this assay and about 13,000 (27%) showed an effect of 50% or more. The list shows a part of the results.

These molecules were tested on Wolbachia pipientis (assay: Anti-Wolbachia Cell-Based Screen). Details: 5 µM.
Assay type: functional
Design: scale not given: in the data most compounds retested in dose-response had high values

Compound | Percent Effect [%]
CCc1cn[nH]c1C1CCN(C(=O)c2cc(C(C)=O)c(C)[nH]c2=O)CC1 | 3.575
CC(C)c1nc2c(n1C)CCN(CC(=O)Nc1ccnn1C(C)C)C2 | 120.4
Cc1ccc(C2(CN3CCN(c4ncccn4)CC3)CCNCC2)nc1 | -14.8
Cc1c(Cl)c(C(=O)N2C[C@@H](C(=O)O)[C@H](c3cccnc3)C2)nn1C | 7.348
CS(=O)(=O)N1C[C@@H]2CCN(C(=O)c3ccco3)[C@@H]2C1 | -6.962
OCC1(CCOc2ccccc2)CCN(c2ccc(Cl)cn2)CC1 | -3.583
O=C(Nc1ccc(N2CCCC2)nc1)N1CCc2ccccc2C1 | 28.26
CCc1nc(C2CCCN(C(=O)CC3CCOCC3)C2)no1 (stereo unspecified) | 122.8
O=C(O)c1nnn(Cc2ccc(F)cc2)c1-c1cccnc1 | 3.102
CC(C)c1nc2c(n1C)CCN(CCS(=O)(=O)c1ccccc1)C2 | 16.54
Cc1cccc2sc(NC(=O)CN3CCC(C)CC3)nc12 | -4.691
COCc1cnc2n1CCN(C1CCC1)C2C.O=C(O)C(F)(F)F (stereo unspecified) | 11.12
CC(=O)c1ccccc1C(=O)NCC1(CO)CC1 | -16.93
Cc1nc(CN2CCOCC3(CCN(c4cccnc4)CC3)C2)cs1.O=C(O)C(F)(F)F.O=C(O)C(F)(F)F | 4.008
O=C(c1ccc2[nH]ccc2c1)N1CCCSCC1CN1CCCC1 (stereo unspecified) | 105.2
CN(C)CC(=O)N1CCCC1c1ccccn1 (stereo unspecified) | 98.84
COCc1nc2cc(NCc3ccc(C)o3)ccc2o1 | -0.6949
COCCN(C)C[C@@H]1CN(c2nnc(C(C)C)s2)C[C@@H]1CO | 6.543
NC(=O)c1ccccc1Oc1cccc(C2CCCNC2)n1 (stereo unspecified) | 178.3
COc1cc(CNc2nc(C3CC3)no2)cc(OC)c1OC | 3.811
CCc1nnc2n1CCN(C(=O)Cc1csc(-c3ccco3)n1)C2 | -5.069
Cl.Nc1nc(C(=O)NCC2CCC3(CCNCC3)CO2)cs1 (stereo unspecified) | -0.4275
Brc1ccc2[nH]c3c(c2c1)CCCC3c1nn[nH]n1 (stereo unspecified) | 153.1
CCOC[C@@H]1CC[C@H]2[C@H](CCN2S(=O)(=O)Cc2ccccc2)O1 | -7.135
CS(=O)(=O)N1CC[C@]2(O)CCN(c3cc(C#N)ccn3)C[C@@H]2C1 | -2.197
N#Cc1ccc(CN2CCCCC2Cn2cncn2)c(F)c1 (stereo unspecified) | -2.215

Compound | Percent Effect [%]
Cc1ccc2c(c1)C(NCc1ncnn1C)CC2 (stereo unspecified) | -32.91
CNS(=O)(=O)c1ccccc1N1CCN(C(C)C(N)=O)CC1 (stereo unspecified) | -9.322
CCCc1nc(CN(C)CCOc2ccccc2)cs1 | -8.28
COCCOCC(=O)Nc1cccc(CN(C)C(C)=O)c1 | 3.065
CCN1Cc2cc(F)ccc2N(CC(O)C(F)(F)F)CCC1=O (stereo unspecified) | 105.6
Cc1cccc(CO[C@@H]2CO[C@@]3(CCN(S(=O)(=O)N(C)C)C3)C2)n1.O=C(O)C(F)(F)F | 0.8682
COCCN1C(=O)CCC12CCCN(c1ncc(F)cn1)CC2 (stereo unspecified) | -9.893
CSCCC1c2nc[nH]c2CCN1Cc1ccccc1C(F)(F)F (stereo unspecified) | -7.167
N#CCCCS(=O)(=O)NC1(c2cccc(Br)c2)CC1 | 115.6
Fc1cccc(Cl)c1CN1CCn2c(nnc2C2CC2)C1 | -25.63
Cn1ccc(CNC(=O)N2CCCC3(C2)OCCO3)c1 | -4.368
Cc1nc(COc2cccc(C#N)c2)no1 | 2.018
O=C(Cc1ccncc1)N1C[C@@H]2CC[C@H](C1)N(Cc1ccccc1)C2=O | 6.116
Cc1nnc2n1CCN(C(=O)CN(C)Cc1ccccc1)C2 | 125
O=S(=O)(Nc1ccc2c(c1)OCCO2)N1CCCCC1 | 85.12
Cc1cnc(C)c(-c2cc(O)c3c(c2)CN(c2nccs2)CCO3)n1 | -4.792
Nc1nc(N)c2c(n1)OC1(CCN(C(=O)CC3CCCNC3)CC1)C2 (stereo unspecified) | 130
COc1cccc2c1OCC(C(=O)NCCc1nc3c(s1)CCC3)C2 (stereo unspecified) | 3.483
CN1CC(NC(=O)Cc2csc(C(C)(C)C)n2)CCC1=O (stereo unspecified) | -3.161
CCS(=O)(=O)N(C)CC(=O)Nc1ccc(Br)cn1 | 11.17
CNc1cccc(C2CCCN(C(=O)c3ccncc3)C2)n1 (stereo unspecified) | -7.86
COCC(=O)N1CCC(c2nc3ccc(-c4ccncc4)cn3n2)CC1.O=C(O)C(F)(F)F | 3.081
CNC(=O)c1ccc(NC(=O)NC(C)c2cc(C)oc2C)cc1 (stereo unspecified) | -7.2
Cc1cc(C)n(CC2CN(CC(=O)NC3CCOCC3)CCO2)n1 (stereo unspecified) | 89.87
O=C1NCCN(C(=O)c2cn3ccsc3n2)C1Cc1ccccc1 (stereo unspecified) | -8.073
Cc1cc(C)c(CNC(=O)NCC(O)COc2ccccc2)c(=O)[nH]1 (stereo unspecified) | -7.857

Compound | Percent Effect [%]
O=C(c1cscn1)N1CC[C@H]2[C@@H]1CCC(=O)N2c1ccccc1 | 5.214
Cl.O=C(Nc1cccc(CNCc2csc(Br)c2)c1)C1CC1 | 8.664
CCn1c(C2CCCN2Cc2noc(C(C)(C)C)n2)nc2ccccc21 (stereo unspecified) | 117.3
C[C@H]1CCCCN1CCCNc1nccc(-c2c[nH][nH]c2=O)n1 | 112
Cc1oc(C(C)C)cc1C(=O)N1C[C@H]2CC[C@@H]1CN(c1ncccn1)C2 | 6.387
Cc1ccc(C)c(S(=O)(=O)CCNC2CCc3ncnn3C2)c1 (stereo unspecified) | 114
Cc1cc2c(C)cc(O)cc2c(=O)o1 | -3.203
COc1ccc(C(=O)N2CCO[C@H]3[C@H](OCC4CC4)CC[C@@H]32)cc1F | -4.788
CCS(=O)(=O)N1CCOC(CCCc2ccccc2)C1 (stereo unspecified) | -15.33
O=C(NC1CCCCC1)N1CCn2c(nnc2C2CCCN2)C1 (stereo unspecified) | 120.9
CCc1cc(CNC(=O)Nc2cc(F)ccc2N2CCCCC2)on1 | -38
Cn1c(CN2CCCC(Cn3cc(CCO)nn3)C2)cc2ccccc21 (stereo unspecified) | -3.517
O=c1[nH]cnc2c1CCN(S(=O)(=O)c1cccc(OC(F)(F)F)c1)C2 | 122.9
CC(=O)c1cccc(CN2CC(Oc3ccccc3C)C2)c1 | 6.758
CCn1cc2c(n1)C(COC)CN(Cc1ccoc1)C2 (stereo unspecified) | -1.069
Cc1nc(CN2CCCC2Cn2cncn2)nc2ccccc12 (stereo unspecified) | 12.85
Cc1cccnc1NCCNC(=O)[C@H]1CNC[C@@H](C(=O)N2CCCC2)C1 | 2.912
Cc1cnn(CC2CCCN2C(=O)Cc2ccc3c(c2)CCO3)c1 (stereo unspecified) | 96.14
CCN(CC)S(=O)(=O)N1CCC(c2c(C(N)=O)sc3ccccc23)C1 (stereo unspecified) | 158.5
COCC(=O)N1CCC2(CCC2N(C)Cc2ccco2)CC1.O=C(O)C(F)(F)F (stereo unspecified) | -4.207
CCCc1nc(NCCCO)c2c(n1)c(C)nn2CC | 2.078
NC(=O)Nc1cc(F)ccc1SCC(F)F | -8.756
O=c1[nH]c(NC2CCCC2)nc2nccc(-c3ccsc3)c12 | -12.83
O=C(N[C@@H]1CN(c2ncccn2)C[C@@H]2CCCO[C@@H]21)c1ccnnc1.O=C(O)C(F)(F)F | -7.292
C[C@@H](CO)NC(=O)c1ccc2nc(NS(C)(=O)=O)sc2c1 | 93.82
CCNC(c1ccc(C)cc1)c1cccnc1 (stereo unspecified) | 100.9

Compound | Percent Effect [%]
CCC(NC(=O)C(C)C)c1ccccc1C (stereo unspecified) | 112
Cc1ccc([C@@H]2CN(S(=O)(=O)c3cc(C)ccc3F)C[C@H]2N(C)C)cc1 | -17.89
COC(=O)N1CCN(c2ncnc3nc(C)cc(C)c23)CC1 | 98.52
CCn1c(C2CCNCC2)nn(CCn2cncn2)c1=O | 89.88
COCC(NC(=O)NCc1sc(C)nc1C)c1ccco1 (stereo unspecified) | -12.64
CN(Cc1cc(Br)cn1C)C(=O)c1ccon1 | -0.2013
O=C(N[C@H]1CCCC[C@@H]1O)c1ccc(-c2nc3ccccc3[nH]2)cc1 | 104
O=C(CN1CCN(CCO)CC1)NC(C1CC1)C1CC1 | -6.092
CNC(=O)[C@H]1C[C@@H]2CN(S(=O)(=O)c3ccccc3)C[C@@H]2N1C.O=C(O)C(F)(F)F | -12.02
CNC(=O)C1CCCCN1C(=O)c1sc(-c2ccc(C)o2)nc1C (stereo unspecified) | 8.745
O=C(C1CC12CCC2)N1CCC(n2cc(-c3ccsc3)nn2)CC1 (stereo unspecified) | -51.66
Cn1cc(-c2ncnc3c2CCN(C(=O)c2cnccn2)CC3)cn1 | 113
COCCOc1cccc(CNCC2CN(C)CCO2)c1 (stereo unspecified) | 121.8
CCC(CC(=O)NS(=O)(=O)C(C)C)c1ccccc1 (stereo unspecified) | 10.71
COc1ccc(NC(=O)NC(C)Cn2cccn2)cn1 (stereo unspecified) | -4.158
CN(CCS(=O)(=O)c1cc(Cl)ccc1Cl)CC(N)=O | 6.108
C[C@@H]1CN(Cc2cc(C(F)(F)F)ccc2F)CC[C@@]1(O)C1CC1 | 18.84
O=C(c1ccc[nH]1)N1CCC2(CC1)COCCN(c1nccs1)C2 | 4.422
CC(C)C(O)C(=O)N1CCC2(CC1)c1nc[nH]c1CCN2S(C)(=O)=O (stereo unspecified) | -6.881
COCc1cccc(S(=O)(=O)NCc2cnn(C)c2C)c1 | 10.62
O=C1NCCN1C1CCN(Cc2coc(-c3ccc(F)cc3)n2)CC1 | 91.35
COCCn1ccc(NCc2scnc2C)n1 | 1.852
Cn1cc(C(=O)O)c(-c2ccc(F)cc2F)n1 | -6.689
